Experimental data reported in PubChem BioAssay (NCI).
This is part of a sample that, as a whole, favours compounds with a hit. Of some 83,000 tested, about 20% had one in any assay.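 Compound tested at a single concentration for 48 hours in 96-well plates; a percent growth value below 10 was scored as active.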 Active and inactive are the calls of the source.

Columns and labels:
Test in all cases: NCI-60 one-dose screen, 48 h (100 = growth as untreated, 0 = no growth, -100 = all killed)
Conditions in all cases: 10 µM unless noted
HCT-15 colon = test system: HCT-15 colon
HT29 colon = test system: HT29 colon
SNB-75 CNS = test system: SNB-75 CNS
SNB-19 CNS = test system: SNB-19 CNS
U251 CNS = test system: U251 CNS
PC-3 prostate = test system: PC-3 prostate
SK-MEL-5 melanoma = test system: SK-MEL-5 melanoma
UACC-62 melanoma = test system: UACC-62 melanoma
SK-MEL-2 melanoma = test system: SK-MEL-2 melanoma
EKVX NSCLC = test system: EKVX NSCLC
SN12C renal = test system: SN12C renal
UO-31 renal = test system: UO-31 renal
TK-10 renal = test system: TK-10 renal
ACHN renal = test system: ACHN renal
CAKI-1 renal = test system: CAKI-1 renal
A498 renal = test system: A498 renal
CCRF-CEM leukemia = test system: CCRF-CEM leukemia
MOLT-4 leukemia = test system: MOLT-4 leukemia
SK-MEL-28 melanoma = test system: SK-MEL-28 melanoma

Measured: growth

COc1ccc2[nH]cc(-c3nnc(N)nc3-c3c[nH]c4ncc(Br)cc34)c2c1
inactive: HCT-15 colon 90.8% | HT29 colon 96.7% | SNB-75 CNS 93.5% | SNB-19 CNS 91% | U251 CNS 76.1% | PC-3 prostate 110% | SK-MEL-5 melanoma 91.1% | UACC-62 melanoma 80.1% | SK-MEL-2 melanoma 104% | EKVX NSCLC 82.6% | SN12C renal 77.1% | UO-31 renal 65.9% | TK-10 renal 101% | ACHN renal 59% | CAKI-1 renal 70% | A498 renal 87.7% | CCRF-CEM leukemia 88.9% | MOLT-4 leukemia 70.8%

C=CC[N+](C)(C)CCn1c2ccccc2c2nc3cc(C)c(C)cc3nc21
inactive: HCT-15 colon 106% | HT29 colon 105% | SNB-75 CNS 88.5% | SNB-19 CNS 19.2% | U251 CNS 72.9% | PC-3 prostate 97.4% | SK-MEL-5 melanoma 63.7% | UACC-62 melanoma 97.1% | SK-MEL-28 melanoma 79.6% | SK-MEL-2 melanoma 112% | EKVX NSCLC 89.7% | SN12C renal 14.2% | UO-31 renal 71% | ACHN renal 107% | CAKI-1 renal 90% | A498 renal 115% | CCRF-CEM leukemia 102% | MOLT-4 leukemia 116%

C[C@H](Nc1nc(NCCc2ccccc2)nc2ccccc12)c1ccccc1
active: HCT-15 colon -91.2% | HT29 colon -90.6% | SNB-75 CNS -44.6% | SNB-19 CNS -75% | U251 CNS -77.7% | PC-3 prostate -54.5% | SK-MEL-5 melanoma -100% | UACC-62 melanoma -95% | SK-MEL-28 melanoma -98.5% | EKVX NSCLC -86.2% | SN12C renal -94.6% | UO-31 renal -95.9% | TK-10 renal -93.6% | ACHN renal -97.2% | CAKI-1 renal -85.9% | A498 renal -69.5% | CCRF-CEM leukemia -16.3% | MOLT-4 leukemia -60.3%

S=C(Nc1ccc(OCc2nc3ccccc3[nH]2)cc1)NC1CCCCC1
inactive: HCT-15 colon 106% | HT29 colon 102% | SNB-75 CNS 99.1% | SNB-19 CNS 94% | U251 CNS 97% | PC-3 prostate 95.8% | SK-MEL-5 melanoma 92.3% | UACC-62 melanoma 77.6% | SK-MEL-2 melanoma 123% | EKVX NSCLC 104% | SN12C renal 87.8% | UO-31 renal 96.8% | TK-10 renal 130% | ACHN renal 101% | CAKI-1 renal 100% | A498 renal 150% | CCRF-CEM leukemia 95% | MOLT-4 leukemia 98.3%

C/C(=N\N=C1/C(=O)Nc2ccccc21)c1ccc2c(c1)Nc1ccccc1S2
inactive: HCT-15 colon 48.6% | HT29 colon 71.5% | SNB-75 CNS 44% | SNB-19 CNS 64.5% | U251 CNS 60.1% | PC-3 prostate 63.6% | SK-MEL-5 melanoma 42% | UACC-62 melanoma 40.5% | SK-MEL-28 melanoma 75% | SK-MEL-2 melanoma 80.5% | EKVX NSCLC 43.7% | SN12C renal 42.1% | UO-31 renal 34.4% | ACHN renal 56.1% | CAKI-1 renal 49.4% | A498 renal 28.2% | CCRF-CEM leukemia 45.8% | MOLT-4 leukemia 11.4%

CC(C)c1ccc2c(N)c(C(=O)Nc3ccc(C(F)(F)F)cn3)sc2n1
active: SK-MEL-5 melanoma 5.02% | MOLT-4 leukemia 7.3%
inactive: HCT-15 colon 58.7% | HT29 colon 69.5% | SNB-75 CNS 78.6% | SNB-19 CNS 71.5% | U251 CNS 62.9% | PC-3 prostate 44.7% | UACC-62 melanoma 69.7% | SK-MEL-28 melanoma 77.3% | SK-MEL-2 melanoma 77.6% | EKVX NSCLC 26.4% | SN12C renal 70.5% | UO-31 renal 62% | ACHN renal 49% | CAKI-1 renal 55.2% | A498 renal 115% | CCRF-CEM leukemia 34.1%

COc1ccc(C2=NN(C(C)=O)C(c3ccc(OCc4ccc(Cl)cc4)c(OC)c3)C2)cc1OC (centres undefined)
inactive: HCT-15 colon 27.9% | HT29 colon 40.1% | SNB-75 CNS 61.3% | SNB-19 CNS 51.4% | U251 CNS 46.8% | PC-3 prostate 23.6% | UACC-62 melanoma 34% | SK-MEL-28 melanoma 56.8% | SK-MEL-2 melanoma 44.1% | EKVX NSCLC 46.3% | SN12C renal 43.2% | UO-31 renal 22.4% | ACHN renal 42.9% | CAKI-1 renal 47.2% | A498 renal 64.9% | CCRF-CEM leukemia 50.1% | MOLT-4 leukemia 20.5%
active: SK-MEL-5 melanoma -9.52%

Cc1ccc(NCC(=O)Cn2cc(COc3ccc(C=Nc4cnc5ccccc5c4)cc3)nn2)cc1
inactive: HCT-15 colon 112% | HT29 colon 116% | SNB-75 CNS 111% | SNB-19 CNS 97.9% | U251 CNS 101% | PC-3 prostate 106% | SK-MEL-5 melanoma 102% | SK-MEL-28 melanoma 112% | SK-MEL-2 melanoma 136% | EKVX NSCLC 106% | SN12C renal 99.9% | UO-31 renal 90.1% | TK-10 renal 109% | ACHN renal 107% | CAKI-1 renal 97% | A498 renal 124% | CCRF-CEM leukemia 102% | MOLT-4 leukemia 108%
